Percent Effect data for 19 compounds are collected here from ChEMBL document CHEMBL3988442, “University of Dundee, Small-Polar-MMV Screening Library” (2021).

Assay [1] concerns the target T1, Aspartate--tRNA(Asp/Asn) ligase (Mycobacterium tuberculosis (strain ATCC 25618 / H37Rv)) (UniProt P9WFW3). Further: in the data most compounds retested in dose-response had high values.
T1 sequence (whole entry): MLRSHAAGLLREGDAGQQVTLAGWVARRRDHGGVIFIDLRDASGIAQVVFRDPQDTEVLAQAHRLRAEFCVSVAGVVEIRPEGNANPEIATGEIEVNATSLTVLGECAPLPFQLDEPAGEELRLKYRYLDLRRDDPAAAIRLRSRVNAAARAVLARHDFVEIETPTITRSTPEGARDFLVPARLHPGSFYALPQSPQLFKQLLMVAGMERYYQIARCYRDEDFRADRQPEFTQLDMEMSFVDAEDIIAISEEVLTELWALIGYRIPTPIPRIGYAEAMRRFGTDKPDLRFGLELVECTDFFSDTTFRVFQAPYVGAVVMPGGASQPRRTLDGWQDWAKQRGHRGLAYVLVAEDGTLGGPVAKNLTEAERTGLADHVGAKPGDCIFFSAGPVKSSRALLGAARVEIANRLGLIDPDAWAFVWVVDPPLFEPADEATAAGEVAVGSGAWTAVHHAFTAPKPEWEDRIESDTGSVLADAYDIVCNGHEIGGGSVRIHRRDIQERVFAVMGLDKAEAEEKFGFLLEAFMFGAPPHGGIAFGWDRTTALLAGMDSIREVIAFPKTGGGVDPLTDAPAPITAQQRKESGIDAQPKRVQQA
Kind of assay: Assay for Asp RNA synthetase-1 from Mycobacterium tuberculosis. The assay is classed as functional. The note with it: 30 µM. On the set-up: scale not given: direction of the effect not stated beside the values.

The target in assay [2] is Shiga toxin 2 (Escherichia coli O157:H7) (UniProt P09385+P09386). Kind of assay: E. coli 0.157:H7 Shiga Toxin SOP - stx2 screening assay. The assay is classed as functional. On the set-up: scale not given: direction of the effect not stated beside the values. To be noted: 30 µM.

Regarding `CN(C)C(=O)Cc1nc(CN2CCn3c(nnc3C3CC3)C2)cs1`, the Percent Effect is -1.22% in assay [1] and 10.2% in assay [2].
For `c1csc(-c2nc(CN3CCOC(Cn4cccn4)C3)co2)c1` (stereo not drawn), the Percent Effect in assay [1] is 9.95%; in assay [2], 13.2%.
With `Cc1nc2c(c(C)c1CC(=O)Nc1cccc(C#N)c1)c(=O)[nH]n2C`, the Percent Effect came out at 4.67% in assay [1] and 5.09% in assay [2].
The like results for `CC(=O)N(Cc1noc(C)n1)C1CCN(Cc2ccon2)C1` (stereo not drawn) were, in that order, -1.5% and -70.9%.
For the compound `Cc1cc(F)ccc1CN1CCCC2(C1)OCCO2`, the Percent Effect was -5.59% in assay [1] and 10.5% in assay [2].
For the compound `O=C(NCN1CCc2ccccc2C1)c1cnccn1`, the Percent Effect in assay [1] was 8.37%; in assay [2], -18.9%.
Taken in the same sequence, the figures for `COc1ncccc1C(=O)NCC(C)Oc1cccnc1` (stereo not drawn) were -5.57% and -2.36%.
Taken in the same sequence, the figures for `COc1cccc2c1OCC(C(=O)N1CCC(N3CCOC3=O)CC1)C2` (stereo not drawn) were -3.21% and 17%.
Consider `O=C(CCc1nc2cccnc2[nH]1)Nc1cccnc1`, for which the Percent Effect is -1.77% in assay [1] and -77.4% in assay [2].
Taken in the same sequence, the figures for `Cc1nc(CN2CCCC(N(C)Cc3nnsc3Cl)C2)no1` (stereo not drawn) were -2.25% and 18.2%.
Regarding `Cc1nc(O)c2nnn(C[C@H]3CCCN3C(=O)C(C)(C)C)c2n1`, the Percent Effect in assay [1] was 5.78%; in assay [2] it was -7.47%.
Consider `O=C(Cc1ccc(F)cc1)N1CCn2cc(Cn3cccn3)nc2C1`, for which the Percent Effect came out at 5% in assay [1] and 5.65% in assay [2].
As for `Cc1oc(C)c(C(=O)N2CCCN(Cc3cscn3)CC2)c1C`, the Percent Effect in assay [1] is -1.41%; in assay [2], 26.2%.
In the case of `Cc1nc(CNCC2CN(C)CCO2)cs1` (stereo not drawn), the Percent Effect in assay [1] is -3.4%; in assay [2] it was -38.1%.
For `N#Cc1cccc(C(=O)N2CCc3ncc(Cn4cccn4)n3CC2)c1`, the Percent Effect is 3.32% in assay [1] and 9.25% in assay [2].
Consider `CN(Cc1ncc[nH]1)S(=O)(=O)c1cccc(C(=O)N2CCOCC2)c1`, for which the figures for the Percent Effect in assay [1] and in assay [2] were 8.16% and -12.2%, respectively.
The like results for `CC(O)CN1CCN(C(=O)c2ccc(N(C)C)nn2)CC1` (stereo not drawn) were, in that order, -6.65% and -70.5%.
With `CCc1cccc(NS(=O)(=O)c2cc3c(c(C(=O)O)c2)OCCO3)c1`, the Percent Effect in assay [1] is -2.26%; in assay [2], -33.5%.
Regarding `Cc1nn(C)c(N(C)C)c1CNC(C)c1cccc(OC(C)C)c1` (stereo not drawn), the results for the Percent Effect in assay [1] and in assay [2] were -3.06% and -5.32%, respectively.
